High-throughput results (PubChem)
Most compounds without a hit are left out; they make up all but 7.9% or so of the library.
M1 agonist – M1 muscarinic receptor agonism; hit rate 3% among 64,000; B-score at 10 µM; CHO-M1 cells, Fluo-4 calcium fluorescence, agonist mode; hits give high values;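 active means fluorescence rise, raw or as B-score row- and column-corrected plate score, outside the 99.7% band of its plate's samples, either direction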
Cav3 T inh – blocks human Cav3.2 T-type calcium channel. O95180. Cav3.2-expressing cells, Fluo-4 calcium fluorescence FDSS; hits give low values. B-score at 10 µM. hit rate 4% among 100,000;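 active means single-dose well whose peak fluorescence ratio is a statistical outlier from its plate by either plate-standardised score or position-corrected B-score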
M1 antagonist – M1 muscarinic receptor (rat) antagonism | AID 628 | B-score at 10 µM | hit rate 3.4% among 64,000 | CHO-M1 cells, Fluo-4 calcium, ACh EC80 antagonist mode; hits give low values;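 active means calcium fluorescence response, raw or row-and-column corrected B-score, differing from the plate sample mean either way at a set confidence level, mostly lower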
Her2 expr inh – inhibitors of human Her2 kinase expression. P04626. SKBR-3 HER2 protein level, AlphaScreen, 18-24 h; hits give low values. HER2 level % of control, % at 10 µM. hit rate 0.69% among 65,000. AID 645;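 active means HER2 level under 5% of the carrier-only control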;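 further: 100% = DMSO carrier and 0% = 500 nM PU-H71 HSP90 inhibitor; lower value means stronger loss of Her2 protein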
PLAP act – human PLAP activation; purified PLAP enzyme, luminescent substrate read-out; hits give high values; P05187; activation fold at 20 µM; hit rate 1.2% among 96,000; AID 696; in the data active means activation fold above about 2
Target sequence (P05187 whole entry, looked up): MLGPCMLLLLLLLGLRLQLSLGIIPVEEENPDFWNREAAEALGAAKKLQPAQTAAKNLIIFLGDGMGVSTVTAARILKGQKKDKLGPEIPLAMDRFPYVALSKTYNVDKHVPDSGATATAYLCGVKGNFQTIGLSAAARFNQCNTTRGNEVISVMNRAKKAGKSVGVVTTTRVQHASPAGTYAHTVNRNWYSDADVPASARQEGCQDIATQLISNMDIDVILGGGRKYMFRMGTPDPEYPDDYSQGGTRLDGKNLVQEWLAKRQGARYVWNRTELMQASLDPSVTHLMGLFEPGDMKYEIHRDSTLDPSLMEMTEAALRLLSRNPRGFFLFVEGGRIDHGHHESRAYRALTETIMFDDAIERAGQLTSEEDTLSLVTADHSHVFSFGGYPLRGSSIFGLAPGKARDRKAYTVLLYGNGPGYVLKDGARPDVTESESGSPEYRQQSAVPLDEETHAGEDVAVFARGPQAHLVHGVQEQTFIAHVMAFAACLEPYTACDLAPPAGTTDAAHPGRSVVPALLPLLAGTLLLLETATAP
* hit, by the source's call; nt = no result given.

SMILES	M1 agonist	Cav3 T inh	M1 antagonist	Her2 expr inh	PLAP act
CCO[C@H]1OC(C(=O)O)=C[C@@H](c2ccc3c(c2)OCO3)[C@@H]1CCCO	nt	0.3	nt	nt	nt
O=[N+]([O-])c1cc(S(=O)(=O)Nc2cccc(C(F)(F)F)c2)ccc1-n1nnc2ccccc21	nt	-5.6*	nt	nt	1.6
O=C1OCc2cc(NS(=O)(=O)c3cccs3)ccc21	0.39	0.3	0.61	111	1.1
CC(=O)Nc1ccc(Nc2ncnc3c2cnn3-c2ccc(C)cc2C)cc1	nt	0.77	nt	nt	2*
O=C(NS(=O)(=O)c1ccc(NC(=O)C2CCCO2)cc1)c1ccccc1 (stereo not given)	-0.24	0.93	0.12	94	nt
CS(=O)(=O)N(CCc1ccccc1)CC(=O)N1CCc2ccccc2C1	0.33	-0.49	-0.27	52	1.5
CCOc1cc(C)c(Cl)cc1S(=O)(=O)NCc1ccc2c(c1)OCO2	0.17	nt	-0.0011	72	1.1
CC(C)(C)c1ccc(OCCNC(=O)c2ncn[nH]2)cc1	nt	-0.69	nt	nt	2.7*
CCN(CC#CCC1(O)c2ccccc2-c2ccccc21)C(C)C	nt	0.7	nt	nt	1.1
CCOC(=O)c1cnn(-c2ccc(Cl)cc2)c1C1CCN(C(=O)OC(C)(C)C)CC1	nt	nt	nt	nt	2.3*
O=C(Oc1cccc(NC(=O)c2ccco2)c1)c1ccc(Br)c(S(=O)(=O)N2CCCCC2)c1	nt	-3.5	nt	nt	1.7
CC(C)C(c1nnnn1Cc1ccco1)N1CCN(c2cccc(Cl)c2)CC1 (stereo not given)	-0.27	-3.8*	-0.013	99	1.3
CC(Sc1nc(-c2ccccc2)nc2c1COC(C)(C)C2)C(=O)N1CCOCC1 (stereo not given)	nt	1.2	nt	nt	1.5
CCOC(=O)C(CC)Sc1nc2c(c(=O)[nH]c(=O)n2C)n1CCc1ccccc1 (stereo not given)	-0.068	1.2	0.021	112	2.8*
CC(Nc1cc(N2CCN(C(=O)C(C)(C)C)CC2)ccc1[N+](=O)[O-])c1ccccc1 (stereo not given)	nt	-4.2*	nt	nt	1.1
Cc1ccc(C(=O)C(OC(=O)CNS(=O)(=O)c2ccccc2)c2ccccc2)cc1 (stereo not given)	nt	-2.4	nt	nt	1
Cc1ccc(NC(=O)CS(=O)Cc2nc(-c3ccc(C)cc3)oc2C)cc1 (stereo not given)	nt	-4.6*	nt	nt	1.1
CCN(CC)c1ccc(/C=C(/C#N)c2nc3ccccc3[nH]2)c(OC(C)C)c1	nt	-3.5*	nt	nt	0.7
O=C(CN1CCN(S(=O)(=O)c2ccc(Cl)cc2)CC1)NC(=O)NC1CCCCC1	nt	-2.4	nt	nt	2*
Cc1ccc(Cl)cc1N1CCN(Cc2nnnn2C2CCCCC2)CC1	-0.45	-5.2*	0.34	92	1.6
Cc1ccc(CNC(=O)CS(=O)Cc2nc(-c3ccccc3C)oc2C)cc1 (stereo not given)	0.81	-4.5*	-0.26	81	1.4
COC(=O)C1=C2c3[nH]c4ccccc4c3CCN2C(=O)CC1	nt	-2	nt	nt	nt
COc1ccccc1OCCN1C(=O)S/C(=C\c2ccco2)C1=O	nt	-6.5*	nt	nt	1
COc1ccc(-n2c(SCC(N)=O)nnc2-c2ccccc2F)cc1	nt	1	nt	91	nt
COc1ccc(CNC(=O)C(c2ccc(C)o2)N(C(=O)c2csnn2)c2ccc(C(C)C)cc2)cc1 (stereo not given)	nt	-7.1*	nt	nt	1.4
SMILES	M1 agonist	Cav3 T inh	M1 antagonist	Her2 expr inh	PLAP act
CCOc1ccc(OCCSc2nnnn2-c2ccccc2)cc1	nt	-2.6	nt	nt	0.8
CCN1C(=O)N(c2ccc(Cl)cc2)C(C)=CC1(C)C	nt	0.92	nt	nt	1
CCCn1c(SCC(=O)Nc2nonc2C)nnc1-c1ccoc1C	-0.18	1.1	0.19	90	1
Cc1nc(N2CCCCC2)c2sc(=S)n(C)c2n1	0.53	0.23	0.41	93	0.9
CCCCCCCCN1[C@@H](CC(=O)OCC)c2cc(C(F)(F)F)ccc2S1(=O)=O	nt	-4.2*	nt	nt	nt
O=C(CN1CCN(c2ccc(Cl)cc2)CC1)Nc1ccc(F)cc1	0.2	-4.5*	-0.52	139	1.3
CCC(C)NS(=O)(=O)c1ccc(S(=O)(=O)N2CCCC3(CCCCC3)C2)cc1 (stereo not given)	nt	-6.3*	nt	nt	0.7
Cc1c(C(=O)NCC2CCCO2)oc2ccc(S(=O)(=O)N3CCCC3)cc12 (stereo not given)	-0.032	0.93	0.18	82	1
COC(=O)c1ccc(C)c(NC(=O)C2COc3ccccc3O2)c1 (stereo not given)	1.2	-1.2	-0.29	173	0.9
O=C1N=C2SCCN2/C1=C\c1ccccc1Cl	nt	1.6	nt	nt	1.1
O=C(CN1C(=O)CCC1=O)Nc1nc(-c2ccccn2)cs1	-0.2	nt	0.0068	84	2.2*
O=C1N/C(=N\N=C\c2cccnc2)SC1Cc1ccc(SC(F)F)cc1 (stereo not given)	nt	-0.52	nt	nt	2.1*
Cc1c(NC(=O)C(C)N2CC(C)OC(C)C2)c(=O)n(-c2ccccc2)n1C (stereo not given)	-0.082	0.78	1.8*	96	0.8
Cn1cc(CC(=O)N2CCN(c3ccc(Cl)cc3)CC2)c2ccccc21	0.099	-4.5*	0.11	92	0.8
Oc1c(Cl)cc(Cl)cc1C=Nc1ccc(Br)cc1	nt	-7.6*	nt	nt	0.9
O=S(=O)(NCCSCc1c(Cl)cccc1Cl)c1ccc2c(c1)OCCO2	nt	-3.6	nt	nt	1
Cc1ccc(SCC2(O)CCN(S(=O)(=O)c3ccc(Cl)cc3)CC2)cc1	nt	-6.1*	nt	nt	nt
Cc1cccc(S(=O)(=O)Nc2ccc(C)c3c2OC(C)(C)C3)c1	nt	-3.5	nt	nt	1.3
C=CCc1ccc(OCCCCN2CC(C)OC(C)C2)c(OC)c1 (stereo not given)	nt	-0.62	nt	nt	2*
CCOC(=O)C(NC=O)(NC(C)(C)C)C(=O)OCC	-0.54	-0.15	-0.43	79	1.2
CN(C)/C=N/c1c(C(=O)NCc2ccccc2)nnn1Cc1ccccc1	-0.33	-0.24	-0.008	111	1.1
COCCn1c(-c2ccc(OC)cc2)cnc1SCC(=O)Nc1cccc2ccccc12	nt	-8.1*	nt	nt	1.3
COc1cccc(C(=O)Cn2c(=O)n(CC3CCCO3)c(=O)c3ccccc32)c1 (stereo not given)	2	nt	0.83	74	1.7
O/N=C\c1cccn1-c1ccc(Br)cc1	nt	-0.057	nt	nt	1.4
Cc1ccc(-c2ccc(/C=C(\C#N)C(=O)Nc3cc(C)nn3-c3ccccc3)o2)cc1	nt	-6.6*	nt	nt	0.9
SMILES	M1 agonist	Cav3 T inh	M1 antagonist	Her2 expr inh	PLAP act
Cc1ccc(C2C(C#N)=C(N)Oc3cc4c(cc32)OCO4)cc1 (stereo not given)	0.0045	-4.4*	0.11	85	1
CCOc1cc(C2C(C#N)=C(N)Oc3n[nH]c(-c4ccccc4)c32)ccc1O (stereo not given)	1.2	-1.9	-0.052	98	0.9
COc1ccc(C(=O)N=c2sc3c(C)ccc(OC)c3n2C)cc1	nt	-2.8	nt	nt	1
Nc1c(C(=O)c2ccccc2)sc(Nc2ccccc2)c1S(=O)(=O)c1ccccc1	nt	-3.8*	nt	nt	nt
CC(C)Nc1nnc(SCC(=O)c2c(N)n(Cc3ccccc3)c(=O)n(C)c2=O)s1	nt	nt	nt	nt	0.9
CN(C)CCNc1nc2c(c(=O)[nH]c(=O)n2C)n1CC(O)COc1ccc(Cl)cc1 (stereo not given)	-0.51	-1.8	0.71	78	1.2
O=C(NCCOC12CC3CC(CC(C3)C1)C2)c1cccc(Br)c1	nt	-2	nt	nt	1.1
COc1ccc(Cc2nnc(SCC(=O)NCCc3ccccc3)o2)cc1	0.37	-1	0.31	69	1
CCOC(=O)CSC1=C(C#N)C(c2ccccc2)C(C(C)=O)=C(C)N1 (stereo not given)	-0.38	-1	-0.34	100	1.3
